# Measured values from the supplement of paper PMC8728848.
# Shown is part of a subset that was picked to be rich in the strongest signals.
# What was measured:
# Test in all cases: glycan array binding signal (z-score within array); higher = stronger binding
# Conditions in all cases: glycan notation: IUPAC condensed, linker removed
# [1] = target: Fuc(a1-2)Gal(b1-3)[Fuc(a1-4)]GlcNAc(b1-2)Man(a1-3)[Fuc(a1-2)Gal(b1-3)[Fuc(a1-4)]GlcNAc(b1-2)Man(a1-6)]Man(b1-4)GlcNAc(b1-4)[Fuc(a1-6)]GlcNAc(b1-4)[Fuc(a1-6)]GlcNAc
# How it was run: (§1)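 The Consortium for Functional Glycomics database supplied 3228 glycan arrays, of which those lacking an available protein sequence were dropped. The binding signal, a within-array Z-score, was averaged across arrays of the same protein sequence and across linkers. Negative scores can be read as non-binding.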
# [2] = target: Fuc(a1-2)Gal(b1-4)GlcNAc(b1-3)Gal(b1-4)GlcNAc
# How it was run: as §1
# [3] = target: Fuc(a1-2)Gal(b1-4)GlcNAc(b1-3)GalNAc
# How it was run: as §1
# [4] = target: Fuc(a1-2)[Gal(a1-3)]Gal(b1-3)GlcNAc(b1-2)Man(a1-3)[Fuc(a1-2)[Gal(a1-3)]Gal(b1-3)GlcNAc(b1-2)Man(a1-6)]Man(b1-4)GlcNAc(b1-4)GlcNAc
# How it was run: as §1
# [5] = target: Fuc(a1-2)[Gal(a1-3)]Gal(b1-4)Glc
# How it was run: as §1
# [6] = target: Fuc(a1-2)[Gal(a1-3)]Gal(b1-4)GlcNAc(b1-6)GalNAc
# How it was run: as §1
# [7] = target: Fuc(a1-2)[Gal(a1-3)]Gal(b1-4)[Fuc(a1-3)]Glc
# How it was run: as §1
# [8] = target: Fuc(a1-2)[GalNAc(a1-3)]Gal(b1-3)GalNAc(a1-3)[Fuc(a1-2)]Gal(b1-4)GlcNAc
# How it was run: as §1
# [9] = target: Fuc(a1-3)[Gal3S(b1-4)]GlcNAc
# How it was run: as §1
# [10] = target: Fuc(a1-3)[Gal3S(b1-4)]GlcNAc6S
# How it was run: as §1
# [11] = target: Fuc(a1-4)GlcNAc
# How it was run: as §1
# [12] = target: Gal(a1-3)Gal(b1-4)[Fuc(a1-3)]GlcNAc(b1-2)Man(a1-3)[Gal(a1-3)Gal(b1-4)[Fuc(a1-3)]GlcNAc(b1-2)Man(a1-6)]Man(b1-4)GlcNAc(b1-4)GlcNAc
# How it was run: as §1
# [13] = target: Gal(a1-3)[Gal(a1-4)]Gal(b1-4)GlcNAc
# How it was run: as §1
# [14] = target: Gal(b1-3)GalNAc(a1-3)[Fuc(a1-2)]Gal(b1-4)Glc
# How it was run: as §1
# [15] = target: Gal(b1-3)GalNAc(b1-4)Gal(b1-4)Glc
# How it was run: as §1
# [16] = target: Gal(b1-3)GlcNAc(b1-3)Gal(b1-4)GlcNAc(b1-2)[Gal(b1-3)GlcNAc(b1-3)Gal(b1-4)GlcNAc(b1-6)]Man(a1-6)[Gal(b1-3)GlcNAc(b1-3)Gal(b1-4)GlcNAc(b1-2)Man(a1-3)]Man(b1-4)GlcNAc(b1-4)[Fuc(a1-6)]GlcNAc
# How it was run: as §1
# [17] = target: Gal(b1-3)GlcNAc(b1-6)[Gal(b1-3)]GalNAc
# How it was run: as §1
# [18] = target: Gal(b1-4)GlcNAc(b1-2)Man(a1-3)[GlcNAc(b1-2)Man(a1-6)]Man(b1-4)GlcNAc(b1-4)GlcNAc
# How it was run: as §1
# [19] = target: Gal(b1-4)GlcNAc(b1-2)Man(a1-6)[GlcNAc(b1-2)Man(a1-3)]Man(b1-4)GlcNAc(b1-4)GlcNAc
# How it was run: as §1
# [20] = target: Gal(b1-4)GlcNAc(b1-2)[Gal(b1-4)GlcNAc(b1-6)]Man(a1-6)[GlcNAc(b1-4)][Gal(b1-4)GlcNAc(b1-2)[Gal(b1-4)GlcNAc(b1-4)]Man(a1-3)]Man(b1-4)GlcNAc(b1-4)[Fuc(a1-6)]GlcNAc
# How it was run: as §1
# [21] = target: Gal(b1-4)GlcNAc(b1-3)Gal(b1-3)GalNAc
# How it was run: as §1
# [22] = target: Gal(b1-4)GlcNAc(b1-3)Gal(b1-4)GlcNAc(b1-2)[Gal(b1-4)GlcNAc(b1-3)Gal(b1-4)GlcNAc(b1-6)]Man(a1-6)[Gal(b1-4)GlcNAc(b1-3)Gal(b1-4)GlcNAc(b1-2)Man(a1-3)]Man(b1-4)GlcNAc(b1-4)GlcNAc
# How it was run: as §1
# [23] = target: Gal(b1-4)GlcNAc(b1-3)Gal(b1-4)GlcNAc(b1-3)Gal(b1-4)GlcNAc(b1-3)Gal(b1-4)GlcNAc(b1-2)Man(a1-3)[Gal(b1-4)GlcNAc(b1-3)Gal(b1-4)GlcNAc(b1-3)Gal(b1-4)GlcNAc(b1-3)Gal(b1-4)GlcNAc(b1-2)Man(a1-6)]Man(b1-4)GlcNAc(b1-4)GlcNAc
# How it was run: as §1
# [24] = target: Gal(b1-4)GlcNAc(b1-3)Gal(b1-4)GlcNAc(b1-3)Gal(b1-4)GlcNAc(b1-3)Gal(b1-4)GlcNAc(b1-3)Gal(b1-4)GlcNAc(b1-2)Man(a1-3)[Gal(b1-4)GlcNAc(b1-3)Gal(b1-4)GlcNAc(b1-3)Gal(b1-4)GlcNAc(b1-3)Gal(b1-4)GlcNAc(b1-3)Gal(b1-4)GlcNAc(b1-2)Man(a1-6)]Man(b1-4)GlcNAc(b1-4)GlcNAc
# How it was run: as §1
# [25] = target: Gal6S(b1-3)GlcNAc6S
# How it was run: as §1
# [26] = target: GalNAc(b1-4)GlcNAc(b1-3)GalNAc(b1-4)GlcNAc
# How it was run: as §1
# [27] = target: GalNAc3S(b1-4)GlcNAc3S
# How it was run: as §1
binder,measurement,setting,value
PX9896A-bth-573-26-573 (Bacteroides thetaiotaomicron) (protein) ETNNLKTKEDMYKYFGTSKSMLTHVYSYMPQGYQLFATSGGIFTEDRYSMRDCASDDGEFGAYADNIQNTNNGNWSPIKTYDDSWTLYRGIRAANSFIAEIAQVDFTRYEHDGQYTNWMKQLKYFPYEARVLRAHYFFELARRYGDIAMPLEVLTEEEANTIGKTPFSEVISFIVSECDDAANNLPDSYVNEPGAEIGRVTKGFAMAVKSKALLYAASKLHNPSMDTELWKKSAKAAIDIINTGLYSLDPQESANNLDSKEVVLMRINGDDSDFEMFNLPLRMTAGTRTSSLIPYSNYPSQNLVDAFETVNGYKVTLENTGWVCEDPAFDPQSPYENRDKRFYRAILANGMSFKDYTIETFKGGADDGIVSQGGSPTGYFLRKYIQEATSFEPGKEAVSKHHWVIYRYAETLLTYAESMVNAFNDVNYTDETYKYSALWAINEVRKNADMPLIPSMGKDEFMERLYNEWRVEFAFEDHRFWDVRRWKIADTTQRELYGVKIEKQADGTFNFYKNLYETRNWRDCMYLYPIPQSELYKNTNLNPQNTGW,glycan array binding signal (z-score),[1],0.845
same,glycan array binding signal (z-score),[2],-0.815
same,glycan array binding signal (z-score),[3],0.126
same,glycan array binding signal (z-score),[4],5.75
same,glycan array binding signal (z-score),[5],-0.838
same,glycan array binding signal (z-score),[6],-0.304
same,glycan array binding signal (z-score),[7],-1.01
same,glycan array binding signal (z-score),[8],0.607
same,glycan array binding signal (z-score),[9],-0.437
same,glycan array binding signal (z-score),[10],8.17
same,glycan array binding signal (z-score),[11],0.243
same,glycan array binding signal (z-score),[12],2.9
same,glycan array binding signal (z-score),[13],3.79
same,glycan array binding signal (z-score),[14],-0.889
same,glycan array binding signal (z-score),[15],-0.458
same,glycan array binding signal (z-score),[16],3.52
same,glycan array binding signal (z-score),[17],0.949
same,glycan array binding signal (z-score),[18],3.74
same,glycan array binding signal (z-score),[19],4.65
same,glycan array binding signal (z-score),[20],0.323
same,glycan array binding signal (z-score),[21],-0.185
same,glycan array binding signal (z-score),[22],5.18
same,glycan array binding signal (z-score),[23],0.219
same,glycan array binding signal (z-score),[24],0.845
same,glycan array binding signal (z-score),[25],3.99
same,glycan array binding signal (z-score),[26],-0.28
same,glycan array binding signal (z-score),[27],-0.744
